Holding throughout (assay): NCI-60 one-dose screen, 48 h (100 = growth as untreated, 0 = no growth, -100 = all killed)
Holding throughout (conditions): 10 µM

The subject of assay [1] is DU-145 prostate.
The subject of assay [2] is K-562 leukemia.
Assay [3] relates to MALME-3M melanoma.
The test system of assay [4] is MDA-MB-231 breast.
Assay [5] has as its system SF-268 CNS.
Assay [6] deals with SF-295 CNS.
Assay [7] has as its system SF-539 CNS.
Assay [8] deals with UACC-257 melanoma.
The test system of assay [9] is M14 melanoma.

This is part of a sample that, as a whole, favours compounds with a hit. Of some 83,000 tested, about 20% had one in any assay.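 In brief: 96-well plates, 48 h treatment, single concentration, percent growth endpoint.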 Values without a mark were called inactive. The source made the active and inactive calls. How the source made its calls: active means growth percent below 10; inactive means the rest.

Turning to `CSc1nc(-c2cccc(C)c2)c2cc(-c3ccccc3)n(C)c2n1`, the growth was 31.4% in [1]; 12% in [2]; 20.1% in assay [3]; 33.1% in assay [4]; 25.7% in assay [5]; 17.3% in [6]. Besides, the growth in assay [7] is 14.3%; in assay [8], 40.5%; in assay [9], 21%.

With `CC(=O)c1ccc(Nc2nc(SC(C)C)nc(-c3ccccc3)c2C#N)cc1`, the growth in assay [1] was 43.8%; in assay [2], 43%; in assay [3], 8.39% (active); in assay [4], -0.399% (active); in [5] it was 41.1%; in [6] it was -40.7% (active). The growth in [7] was -17.4% (active); in assay [8] it was 96.1%; in assay [9], 73.8%.

Consider `O=C(CSc1nnc(-c2c[nH]c3ccccc23)n1-c1ccccc1)Nc1ccc(C(=O)/C=C/c2ccc(Br)cc2)cc1`, for which the growth in [1] is 96.4%; in [2], 69.1%; in assay [3], 98.5%; in assay [4], 87.8%; in assay [5], 67%; in [6], 74.8%. The growth in assay [7] is 80.5%; in [8], 109%; in assay [9], 102%.

On to `O=C(CSc1nnc(-c2ccc3nc(-c4ccc(Cl)cc4)[nH]c3c2)o1)Nc1ccc(Cl)cc1`, for which the growth in assay [1] was 2.3% (active); in [2] it was 5.7% (active); in assay [3] it was -78.6% (active); in [4], -87.1% (active); in assay [5], -6.48% (active); in assay [6], -99.4% (active). Further, the growth was -100% (active) in assay [7], -32.6% (active) in assay [8] and -50.6% (active) in assay [9].

`Cc1ccc(CNC(=O)Cc2ccc3c(c2)CN(C2CCC(=O)NC2=O)C3=O)cc1` (configuration not stated): the growth in [1] is 30.2%; in [2], 14.5%; in assay [3], -64.1% (active); in [4] it was -36.7% (active); in assay [5], 9.5% (active); in assay [6], 6.35% (active). Besides, the growth in [7] is 18.6%; in [8], 70.5%; in assay [9], -23.5% (active).

As to `COc1ccc2[nH]cc(/C=N/Nc3cccc(Cl)n3)c2c1`, the growth in [1] was 64.4%; in [2], 19.9%; in assay [3] it was 76.3%; in assay [4], 3.25% (active); in [5], 32.8%; in assay [6] it was 47.2%. Further, the growth in assay [7] was 26.8%; in assay [8], 84.3%; in assay [9], 49.5%.

As to `COc1cc(NC(=O)CSc2nnc(-c3ccc4nc(-c5ccc(Cl)cc5)[nH]c4c3)o2)cc(OC)c1OC`, the growth is 73.8% in assay [1]; 31.3% in assay [2]; 66.5% in [3]; 75.2% in [4]; 76.1% in [5]; 48% in [6]. For the same compound, the growth in assay [7] was 43.7%; in assay [8] it was 94.4%; in assay [9], 69.5%.

As to `COc1cc2c3c(n(CCCNC(C)C)c(=O)c2cc1OC)-c1nc2c(cc1C3=O)OCO2`, the growth in assay [1] is 8.46% (active); in assay [2], 2.95% (active); in [3], -92.3% (active); in assay [4] it was -90.5% (active); in assay [5], -72.5% (active); in assay [6], 11.7%. The growth in [7] is -6.71% (active); in [8], -30.4% (active); in assay [9], -48.8% (active).
